Our source for the inhibition values is ChEMBL document CHEMBL1961873, “Compounds: GSK PKIS; Assays: Nanosyn kinase panel” (2012).

Experiment [1] concerns the target High affinity nerve growth factor receptor (Homo sapiens) (UniProt P04629). The note with it: at 1 µM.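 Also: each value is the mean percent inhibition of TRKA.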
Experiment [2] concerns the target BDNF/NT-3 growth factors receptor (Homo sapiens) (UniProt Q16620). The note with it: at 0.1 µM.
Experiment [3] shares this target. The note with it: at 1 µM.
Experiment [4] addresses NT-3 growth factor receptor (Homo sapiens) (UniProt Q16288). The note with it: at 0.1 µM.
For experiment [5] the target is unchanged. The note with it: at 1 µM.
Experiment [6] addresses T1, Tyrosine-protein kinase TXK (Homo sapiens) (UniProt P42681).
T1 sequence (whole entry): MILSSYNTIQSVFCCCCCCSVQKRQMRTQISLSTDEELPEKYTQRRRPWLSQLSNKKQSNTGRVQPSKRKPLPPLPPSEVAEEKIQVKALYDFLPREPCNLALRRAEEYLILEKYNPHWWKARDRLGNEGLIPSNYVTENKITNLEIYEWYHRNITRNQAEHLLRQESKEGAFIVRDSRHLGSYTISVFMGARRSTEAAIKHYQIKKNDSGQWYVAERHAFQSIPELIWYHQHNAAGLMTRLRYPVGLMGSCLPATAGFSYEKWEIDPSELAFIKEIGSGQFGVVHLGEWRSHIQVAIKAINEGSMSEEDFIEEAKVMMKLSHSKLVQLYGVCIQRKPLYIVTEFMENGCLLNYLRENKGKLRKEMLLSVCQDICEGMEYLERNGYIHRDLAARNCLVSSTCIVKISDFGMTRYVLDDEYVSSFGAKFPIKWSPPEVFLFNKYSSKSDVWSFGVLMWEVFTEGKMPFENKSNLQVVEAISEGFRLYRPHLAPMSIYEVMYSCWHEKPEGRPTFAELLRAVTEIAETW
The note with it: at 0.1 µM.

The target of experiment [7] is T1, Tyrosine-protein kinase TXK (Homo sapiens). The settings on record: at 1 µM.
Experiment [8] has as its target Non-receptor tyrosine-protein kinase TYK2 (Homo sapiens) (UniProt P29597). The note with it: at 0.1 µM.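 Also: each value is a mean of the inhibition readings.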
Experiment [9] concerns the target T2, Dual specificity protein kinase TTK (Homo sapiens) (UniProt P33981).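 Also: reported figures are mean TTK inhibition at 1 µM.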
T2 sequence (whole entry): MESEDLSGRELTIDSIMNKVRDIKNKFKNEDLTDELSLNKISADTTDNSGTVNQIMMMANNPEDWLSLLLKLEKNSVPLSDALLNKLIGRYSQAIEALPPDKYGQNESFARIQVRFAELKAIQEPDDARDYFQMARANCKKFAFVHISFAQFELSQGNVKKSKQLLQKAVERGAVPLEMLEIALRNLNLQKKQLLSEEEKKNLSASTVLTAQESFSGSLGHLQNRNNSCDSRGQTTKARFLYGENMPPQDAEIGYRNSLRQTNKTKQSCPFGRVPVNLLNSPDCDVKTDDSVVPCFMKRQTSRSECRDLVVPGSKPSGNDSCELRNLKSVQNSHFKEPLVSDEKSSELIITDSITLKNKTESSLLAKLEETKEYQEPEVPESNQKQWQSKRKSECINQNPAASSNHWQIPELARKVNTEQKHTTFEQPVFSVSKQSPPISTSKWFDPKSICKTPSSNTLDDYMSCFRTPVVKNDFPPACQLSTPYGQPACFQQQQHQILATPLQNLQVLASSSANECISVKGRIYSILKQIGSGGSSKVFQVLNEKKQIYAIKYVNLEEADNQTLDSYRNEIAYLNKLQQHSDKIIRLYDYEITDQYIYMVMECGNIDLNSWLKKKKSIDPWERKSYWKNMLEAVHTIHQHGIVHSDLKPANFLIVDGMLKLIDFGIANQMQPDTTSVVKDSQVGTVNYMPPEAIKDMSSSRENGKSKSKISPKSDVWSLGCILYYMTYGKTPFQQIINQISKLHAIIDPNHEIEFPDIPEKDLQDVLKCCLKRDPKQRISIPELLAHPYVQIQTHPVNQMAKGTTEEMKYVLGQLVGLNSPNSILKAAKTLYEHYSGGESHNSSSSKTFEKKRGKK
The settings on record: at 1 µM.

Experiment [10] concerns the target T3, Aurora kinase A (Homo sapiens) (UniProt O14965).
T3 sequence (whole entry): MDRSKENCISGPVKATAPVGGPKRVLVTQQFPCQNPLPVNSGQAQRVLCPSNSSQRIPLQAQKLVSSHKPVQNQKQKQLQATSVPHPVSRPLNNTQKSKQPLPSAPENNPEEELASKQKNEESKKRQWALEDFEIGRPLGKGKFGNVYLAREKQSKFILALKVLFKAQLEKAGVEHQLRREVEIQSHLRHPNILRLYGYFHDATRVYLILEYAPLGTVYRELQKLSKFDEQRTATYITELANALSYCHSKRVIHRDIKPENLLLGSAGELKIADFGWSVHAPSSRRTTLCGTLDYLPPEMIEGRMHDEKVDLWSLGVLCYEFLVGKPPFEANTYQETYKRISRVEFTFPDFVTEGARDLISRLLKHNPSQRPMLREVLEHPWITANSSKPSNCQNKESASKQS
The settings on record: at 0.1 µM.

For experiment [11], the target named is T3, Aurora kinase A (Homo sapiens). The settings on record: at 1 µM.
Experiment [12] has as its target Aurora kinase B (Homo sapiens) (UniProt Q96GD4). The settings on record: at 0.1 µM.
Experiment [13] has the same target. The settings on record: at 1 µM.
For experiment [14], the target named is T4, Aurora kinase C (Homo sapiens) (UniProt Q9UQB9).
T4 sequence (whole entry): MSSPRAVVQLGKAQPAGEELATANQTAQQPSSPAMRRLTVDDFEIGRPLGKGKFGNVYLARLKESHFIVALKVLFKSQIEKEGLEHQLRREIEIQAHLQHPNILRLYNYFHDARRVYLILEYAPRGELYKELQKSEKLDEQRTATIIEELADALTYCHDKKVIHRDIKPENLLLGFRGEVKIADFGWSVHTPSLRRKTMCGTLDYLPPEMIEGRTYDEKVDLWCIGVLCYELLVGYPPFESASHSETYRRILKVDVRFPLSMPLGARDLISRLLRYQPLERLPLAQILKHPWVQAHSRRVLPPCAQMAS
The settings on record: at 0.1 µM.

In experiment [15] the target is T4, Aurora kinase C (Homo sapiens). The note with it: at 1 µM.
Experiment [16] concerns the target Serine/threonine-protein kinase 10 (Homo sapiens) (UniProt O94804). The note with it: at 0.1 µM.
Experiment [17] has the same target. The settings on record: at 1 µM.
In experiment [18] the target is T5, Mitogen-activated protein kinase kinase kinase kinase 2 (Homo sapiens) (UniProt Q12851).
T5 sequence (whole entry): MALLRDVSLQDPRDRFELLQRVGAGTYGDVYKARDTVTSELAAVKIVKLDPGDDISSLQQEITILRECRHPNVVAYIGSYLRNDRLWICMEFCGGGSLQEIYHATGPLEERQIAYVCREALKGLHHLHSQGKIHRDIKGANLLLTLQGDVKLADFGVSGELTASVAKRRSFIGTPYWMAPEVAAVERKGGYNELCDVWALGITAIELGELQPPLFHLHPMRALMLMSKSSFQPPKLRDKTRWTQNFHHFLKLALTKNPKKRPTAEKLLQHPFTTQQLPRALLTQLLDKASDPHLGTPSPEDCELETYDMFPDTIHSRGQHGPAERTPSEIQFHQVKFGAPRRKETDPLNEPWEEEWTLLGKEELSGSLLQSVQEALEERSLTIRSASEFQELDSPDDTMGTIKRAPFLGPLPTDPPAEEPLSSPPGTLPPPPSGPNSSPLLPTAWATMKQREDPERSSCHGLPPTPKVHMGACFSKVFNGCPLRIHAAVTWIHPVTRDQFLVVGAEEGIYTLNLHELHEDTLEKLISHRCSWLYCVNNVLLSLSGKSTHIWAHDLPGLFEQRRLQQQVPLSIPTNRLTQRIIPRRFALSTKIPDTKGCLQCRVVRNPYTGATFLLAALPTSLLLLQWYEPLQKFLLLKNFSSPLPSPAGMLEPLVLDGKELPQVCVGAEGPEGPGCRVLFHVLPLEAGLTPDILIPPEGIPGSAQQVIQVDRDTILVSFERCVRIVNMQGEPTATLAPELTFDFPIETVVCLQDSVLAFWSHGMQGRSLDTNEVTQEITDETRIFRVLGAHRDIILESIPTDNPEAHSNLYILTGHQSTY
The note with it: at 0.1 µM.

For experiment [19], the target named is T5, Mitogen-activated protein kinase kinase kinase kinase 2 (Homo sapiens). The note with it: at 1 µM.
Experiment [20] concerns the target Mitogen-activated protein kinase kinase kinase kinase 4 (Homo sapiens) (UniProt O95819). The note with it: at 0.1 µM.

Sequence of Mitogen-activated protein kinase kinase kinase kinase 4 (Homo sapiens) (O95819 2-1239 limits assumed): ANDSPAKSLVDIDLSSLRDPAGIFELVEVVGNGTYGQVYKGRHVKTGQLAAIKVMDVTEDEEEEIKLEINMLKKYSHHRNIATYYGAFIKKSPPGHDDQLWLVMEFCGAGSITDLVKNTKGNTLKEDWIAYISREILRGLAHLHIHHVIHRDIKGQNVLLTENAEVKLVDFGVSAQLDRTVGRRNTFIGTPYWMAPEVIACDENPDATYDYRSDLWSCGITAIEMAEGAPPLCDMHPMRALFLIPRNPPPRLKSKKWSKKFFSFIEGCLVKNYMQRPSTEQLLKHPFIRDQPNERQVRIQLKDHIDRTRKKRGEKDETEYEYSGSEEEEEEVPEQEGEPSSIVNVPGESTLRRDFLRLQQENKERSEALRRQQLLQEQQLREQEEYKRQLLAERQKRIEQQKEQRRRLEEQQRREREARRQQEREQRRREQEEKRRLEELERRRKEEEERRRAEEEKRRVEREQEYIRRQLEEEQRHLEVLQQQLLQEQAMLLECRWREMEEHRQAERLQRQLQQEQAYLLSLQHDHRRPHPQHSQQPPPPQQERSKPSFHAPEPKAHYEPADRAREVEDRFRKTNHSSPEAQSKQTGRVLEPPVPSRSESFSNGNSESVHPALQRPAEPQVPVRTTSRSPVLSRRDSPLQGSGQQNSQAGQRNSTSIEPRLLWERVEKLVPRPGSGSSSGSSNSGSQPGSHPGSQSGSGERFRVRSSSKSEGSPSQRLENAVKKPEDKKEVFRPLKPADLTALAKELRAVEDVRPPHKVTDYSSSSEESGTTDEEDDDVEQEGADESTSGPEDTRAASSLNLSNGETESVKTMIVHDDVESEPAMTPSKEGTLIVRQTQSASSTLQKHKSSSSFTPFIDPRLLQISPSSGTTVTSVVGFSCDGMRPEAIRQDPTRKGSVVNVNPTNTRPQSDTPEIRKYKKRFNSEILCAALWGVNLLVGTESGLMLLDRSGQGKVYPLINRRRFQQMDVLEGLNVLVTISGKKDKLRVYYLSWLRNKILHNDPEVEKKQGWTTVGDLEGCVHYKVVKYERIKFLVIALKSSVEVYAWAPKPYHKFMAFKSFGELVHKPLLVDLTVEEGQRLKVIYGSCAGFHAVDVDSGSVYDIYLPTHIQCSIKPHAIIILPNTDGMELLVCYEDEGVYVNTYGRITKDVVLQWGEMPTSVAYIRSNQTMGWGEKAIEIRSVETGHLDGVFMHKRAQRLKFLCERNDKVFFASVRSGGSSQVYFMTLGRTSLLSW
Sequence of Non-receptor tyrosine-protein kinase TYK2 (Homo sapiens) (P29597 whole entry): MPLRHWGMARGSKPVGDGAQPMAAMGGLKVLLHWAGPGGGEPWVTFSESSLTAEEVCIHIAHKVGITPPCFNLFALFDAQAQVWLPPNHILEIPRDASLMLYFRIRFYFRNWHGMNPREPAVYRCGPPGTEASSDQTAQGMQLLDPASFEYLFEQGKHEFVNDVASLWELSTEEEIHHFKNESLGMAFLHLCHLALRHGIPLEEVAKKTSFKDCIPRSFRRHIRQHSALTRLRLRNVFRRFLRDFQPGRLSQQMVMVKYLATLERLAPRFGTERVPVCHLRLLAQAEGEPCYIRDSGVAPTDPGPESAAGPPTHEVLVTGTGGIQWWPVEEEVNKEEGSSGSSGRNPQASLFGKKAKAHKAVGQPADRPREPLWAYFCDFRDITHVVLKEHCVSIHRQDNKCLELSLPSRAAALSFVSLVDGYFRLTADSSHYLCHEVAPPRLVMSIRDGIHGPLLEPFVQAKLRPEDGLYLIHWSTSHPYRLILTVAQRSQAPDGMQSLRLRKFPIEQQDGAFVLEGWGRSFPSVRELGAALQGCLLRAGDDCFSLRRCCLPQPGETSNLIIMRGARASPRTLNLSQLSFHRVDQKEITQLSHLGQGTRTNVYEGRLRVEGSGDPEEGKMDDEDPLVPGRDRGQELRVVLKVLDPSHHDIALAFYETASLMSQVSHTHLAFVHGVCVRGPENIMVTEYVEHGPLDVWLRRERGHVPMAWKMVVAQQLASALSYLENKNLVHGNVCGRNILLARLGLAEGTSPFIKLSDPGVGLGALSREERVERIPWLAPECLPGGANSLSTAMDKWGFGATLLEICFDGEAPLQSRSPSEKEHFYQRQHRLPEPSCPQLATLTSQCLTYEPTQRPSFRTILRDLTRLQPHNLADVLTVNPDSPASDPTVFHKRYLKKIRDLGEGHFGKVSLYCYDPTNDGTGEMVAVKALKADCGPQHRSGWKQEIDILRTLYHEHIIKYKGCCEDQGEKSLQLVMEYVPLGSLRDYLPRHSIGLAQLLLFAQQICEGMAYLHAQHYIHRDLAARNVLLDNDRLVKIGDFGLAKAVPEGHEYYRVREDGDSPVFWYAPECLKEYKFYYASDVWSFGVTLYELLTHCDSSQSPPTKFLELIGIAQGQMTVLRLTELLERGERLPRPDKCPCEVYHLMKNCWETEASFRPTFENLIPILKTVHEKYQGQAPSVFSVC
Sequence of Aurora kinase B (Homo sapiens) (Q96GD4 whole entry): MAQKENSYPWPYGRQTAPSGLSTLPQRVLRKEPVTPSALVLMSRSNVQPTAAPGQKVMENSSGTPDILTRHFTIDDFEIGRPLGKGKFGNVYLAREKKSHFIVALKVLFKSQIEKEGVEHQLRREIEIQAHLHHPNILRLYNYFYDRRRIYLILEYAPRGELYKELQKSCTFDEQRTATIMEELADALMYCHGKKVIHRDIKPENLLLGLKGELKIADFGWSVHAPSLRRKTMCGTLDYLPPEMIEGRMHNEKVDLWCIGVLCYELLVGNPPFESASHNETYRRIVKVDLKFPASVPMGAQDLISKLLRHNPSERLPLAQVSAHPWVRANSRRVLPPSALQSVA
Sequence of NT-3 growth factor receptor (Homo sapiens) (Q16288 32-839 limits assumed): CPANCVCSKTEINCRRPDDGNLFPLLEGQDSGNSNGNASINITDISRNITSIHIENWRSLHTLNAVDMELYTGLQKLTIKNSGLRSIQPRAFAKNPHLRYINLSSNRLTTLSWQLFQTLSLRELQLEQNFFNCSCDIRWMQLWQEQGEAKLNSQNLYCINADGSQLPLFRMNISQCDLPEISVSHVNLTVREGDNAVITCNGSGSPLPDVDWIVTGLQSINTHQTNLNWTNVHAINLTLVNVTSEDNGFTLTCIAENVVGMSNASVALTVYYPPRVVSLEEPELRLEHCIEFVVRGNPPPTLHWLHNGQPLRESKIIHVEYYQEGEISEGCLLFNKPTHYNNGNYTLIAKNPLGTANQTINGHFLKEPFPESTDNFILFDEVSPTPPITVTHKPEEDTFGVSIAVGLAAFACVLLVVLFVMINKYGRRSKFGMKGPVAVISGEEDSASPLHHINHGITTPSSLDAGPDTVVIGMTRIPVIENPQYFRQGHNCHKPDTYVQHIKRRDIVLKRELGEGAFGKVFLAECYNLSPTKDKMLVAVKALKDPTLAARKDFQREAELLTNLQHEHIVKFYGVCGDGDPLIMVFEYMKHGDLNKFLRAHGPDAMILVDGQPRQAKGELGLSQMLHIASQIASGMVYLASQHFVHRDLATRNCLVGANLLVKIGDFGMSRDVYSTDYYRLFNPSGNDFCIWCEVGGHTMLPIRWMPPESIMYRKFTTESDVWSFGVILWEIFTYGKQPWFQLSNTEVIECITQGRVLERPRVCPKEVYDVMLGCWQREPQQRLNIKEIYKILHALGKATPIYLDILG
Sequence of BDNF/NT-3 growth factors receptor (Homo sapiens) (Q16620 32-822 limits assumed): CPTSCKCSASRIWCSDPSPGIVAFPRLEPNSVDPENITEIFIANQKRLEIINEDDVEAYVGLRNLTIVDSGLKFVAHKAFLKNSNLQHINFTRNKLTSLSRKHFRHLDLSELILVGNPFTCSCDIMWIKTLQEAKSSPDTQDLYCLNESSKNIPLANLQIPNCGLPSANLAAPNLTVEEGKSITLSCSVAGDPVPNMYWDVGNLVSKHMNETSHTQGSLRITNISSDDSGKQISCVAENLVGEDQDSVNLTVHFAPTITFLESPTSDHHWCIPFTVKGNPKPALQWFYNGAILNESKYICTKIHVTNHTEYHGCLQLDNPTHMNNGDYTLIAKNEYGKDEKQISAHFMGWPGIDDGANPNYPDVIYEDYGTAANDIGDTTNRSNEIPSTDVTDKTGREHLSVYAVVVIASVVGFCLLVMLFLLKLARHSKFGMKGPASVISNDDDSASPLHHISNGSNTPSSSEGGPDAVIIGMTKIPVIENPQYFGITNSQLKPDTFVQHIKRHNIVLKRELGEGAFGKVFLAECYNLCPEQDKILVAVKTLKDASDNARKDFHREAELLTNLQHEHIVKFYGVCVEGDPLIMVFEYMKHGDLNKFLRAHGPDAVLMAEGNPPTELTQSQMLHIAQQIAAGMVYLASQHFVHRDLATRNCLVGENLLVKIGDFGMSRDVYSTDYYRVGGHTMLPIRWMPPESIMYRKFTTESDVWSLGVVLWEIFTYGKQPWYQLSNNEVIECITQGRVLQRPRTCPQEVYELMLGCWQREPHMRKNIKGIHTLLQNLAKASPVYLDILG

For the molecule `c1ccc(COc2ccc(Nc3ncnc4ccc(-c5ccco5)cc34)cc2)cc1`, the inhibition in experiment [1] is -2.33%; in experiment [2] it was -0.32%; in experiment [3], 3.16%; in experiment [4], -0.16%; in [5] it was 0.74%; in experiment [6] it was 0.01%. Moreover, the inhibition in [7] is 1.09%; in [8] it was -4.95%; in experiment [9] it was 3.2%; in experiment [10], 2.29%; in experiment [11] it was 3.53%; in experiment [12], 1.9%. Also, the inhibition was 4.9% in [13]; 0.82% in [14]; 6.4% in [15]; 3.53% in [16]; 5.39% in [17]; 2.84% in experiment [18]. Also, the inhibition in experiment [19] was determined as 2.66%; in experiment [20], 2.01%.

On to `COc1ccc2c(-c3ccnc(Nc4cccc(OC(F)(F)F)c4)n3)cnn2n1`, for which the inhibition in experiment [1] came out at 11.1%; in experiment [2], 2.97%; in experiment [3], 7.33%; in experiment [4], 2.73%; in experiment [5] it was 12.3%; in [6], 2.09%. The inhibition in experiment [7] is 5.53%; in [8] it was -3.37%; in experiment [9], 17.1%; in experiment [10], 0.72%; in experiment [11], 33.9%; in experiment [12], 5.14%. Moreover, the inhibition in [13] was determined as 28.8%; in experiment [14], 2.02%; in [15], 56.9%; in [16], 4.75%; in experiment [17] it was 10.6%; in [18], 0.05%. Besides, the inhibition in experiment [19] came out at 5.46%; in experiment [20], 4.63%.

`CCn1c(-c2nonc2N)nc2cnc(Oc3cccc(NC(=O)c4ccc(N(C)C)cc4)c3)cc21`: the inhibition is -1.16% in experiment [1]; 0.09% in experiment [2]; 0.73% in [3]; -0.04% in experiment [4]; 1.6% in [5]; 1.57% in experiment [6]. Besides, the inhibition in experiment [7] was 3.29%; in experiment [8], -5.17%; in experiment [9], 2.67%; in [10] it was 6.99%; in experiment [11], 79.2%; in [12], 3.58%. Moreover, the inhibition in experiment [13] is 18.1%; in experiment [14], 1.17%; in [15], 43.7%; in experiment [16], 2.62%; in experiment [17] it was 5.59%; in [18], -0.28%. Besides, the figures for the inhibition in experiment [19] and in experiment [20] were 3.56% and 3.32%, respectively.

With `N#Cc1c(NC(=O)c2ccc(F)cc2)sc2c1CCCC2`, the inhibition in [1] is -0.28%; in experiment [2], 0.21%; in [3], 0.82%; in experiment [4], 0.15%; in [5] it was 1.15%; in [6], 1.7%. Also, the inhibition in experiment [7] was 2.45%; in [8], -3.45%; in experiment [9], 2.26%; in experiment [10] it was 1.91%; in [11] it was 0.18%; in experiment [12] it was 2.3%. The inhibition was 1.27% in experiment [13]; 0.83% in experiment [14]; -4.93% in experiment [15]; 3.11% in experiment [16]; 6.81% in experiment [17]; 0.12% in experiment [18]. The inhibition was found to be 1.05% in experiment [19] and 1.93% in experiment [20].

With `FC(F)(F)c1cccc(-c2nn3ncccc3c2-c2ccnc(Nc3ccc4c(c3)OCCO4)n2)c1`, the inhibition amounted to 3.48% in experiment [1]; 1.94% in [2]; 3.39% in experiment [3]; 0.62% in experiment [4]; 3.72% in experiment [5]; 3.11% in experiment [6]. Further, the inhibition in experiment [7] is 9%; in experiment [8] it was -2.27%; in [9], 14.6%; in experiment [10] it was 2.64%; in [11], 24.7%; in experiment [12] it was 4.28%. For the same molecule, the inhibition in [13] is 12.4%; in experiment [14], 1.81%; in [15] it was 19.9%; in experiment [16], 3.84%; in experiment [17] it was 19.8%; in experiment [18], 1.35%. Besides, the figures for the inhibition in [19] and in experiment [20] were 12.2% and 7.12%, respectively.

Turning to `COC(=O)Nc1nc2ccc(S(=O)(=O)c3ccc(NC(=O)Nc4cc(C(F)(F)F)ccc4F)cc3)cc2[nH]1`, the inhibition in [1] was 2.05%; in [2], 0.88%; in experiment [3] it was 3.21%; in experiment [4], 1.98%; in experiment [5] it was 3.91%; in experiment [6] it was 2.55%. Further, the inhibition in [7] is 4.65%; in experiment [8] it was -1.55%; in experiment [9] it was 10.5%; in experiment [10], 3.13%; in [11], 8.25%; in [12], 3.7%. In addition, the inhibition in experiment [13] is 7.15%; in experiment [14] it was 0.87%; in [15], 14.1%; in experiment [16] it was 3.49%; in experiment [17], 10.6%; in [18] it was -0.09%. Further, the inhibition was 1.67% in experiment [19] and 2.49% in experiment [20].

As a reminder, the inhibition is the drop in the measured response relative to a control, in per cent.
